# Data taken from PubChem BioAssay (NCATS).
# Inconclusive results are not listed. Entries that show only a call come without a potency. Values without a mark were called inactive. The source made the active and inactive calls. The call rests on the fitted dose curve; in most records, active means well fitted curve in the direction sought with a large enough effect; inconclusive means small, poorly fitted or top-dose-only effect, or another doubt; inactive means no such curve, though single readings can be large; an effect the other way counts as inactive or inconclusive.
# Columns and labels:
# OV90 = experiment: Primary qHTS to identify gynecologic anti-cancer compounds using libraries of approved drugs and bioactive compounds (AID 1345084); settings: Gynecologic cancer cell panel viability, ATPlite luminescence, 48 h; series mostly up to 57.5 µM; further: nearly all actives have a fitted effect of over 55% in size
# Outline: (§1)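 Cell viability after 48 h drug treatment, ATPlite luminescence readout; five doses.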
# Tov112D = experiment: as above; settings: Gynecologic cancer cell panel viability, ATPlite luminescence, 48 h; series mostly up to 57.5 µM
# Outline: as §1
# Tov-21-G = experiment: as above; settings: Gynecologic cancer cell panel viability, ATPlite luminescence, 48 h; series mostly up to 57.5 µM
# Outline: as §1
# PA-1 = experiment: as above; settings: Gynecologic cancer cell panel viability, ATPlite luminescence, 48 h; series mostly up to 57.5 µM
# Outline: as §1
# SKOV3 = experiment: as above; settings: Gynecologic cancer cell panel viability, ATPlite luminescence, 48 h; series mostly up to 57.5 µM
# Outline: as §1
# [1] = qHTS assay to identify inhibitors of the type 1 interferon - major histocompatibility complex class I in skeletal muscle: Counter screen cell viability and HiBit confirmation (AID 1347412); settings: iHSKM muscle cells + IFN-b, HiBiT or CellTiter-Glo, 24 h; further: nearly all actives have a fitted effect of over 60% in size
# Outline: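 CRISPR HLA-B*08:01-HiBit immortalized human myoblasts (C25cl48) stimulated with 4 ng/ml IFN-beta and compounds (12-point 1:3, top 46 uM final) for 24 h at 37 C. Duplicate plates read by HiBit lytic luminescence or CellTiter Glo ATP.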
# Potency means the concentration at half of the fitted maximal effect.
compound,measurement,setting,value
C=C(C)C(=O)O[C@H]1C[C@@](C)(O)C(=O)CC(O)/C(C)=C\[C@H]2OC(=O)C(=C)[C@H]12 (some centres undefined),Potency,OV90,inactive
same,Potency,Tov112D,inactive
O=C(CSc1nc2c(c(=O)n1-c1ccccc1)SCC2)Nc1ccc(-c2ccccc2)cn1,Potency,OV90,1.26 µM (active)
same,Potency,Tov-21-G,0.316 µM (active)
same,Potency,Tov112D,0.158 µM (active)
CC1COC(Nc2ccc3ncnc(Nc4ccc(OCc5nccs5)c(Cl)c4)c3c2)=N1 (centres undefined),Potency,PA-1,inactive
same,Potency,SKOV3,15.8 µM (active)
CC(=O)OC1C(=O)C2(C)C(O)CC3OCC3(OC(C)=O)C2C(OC(=O)c2ccccc2)C2(O)CC(OC(=O)C(O)C(NC(=O)c3ccccc3)c3ccccc3)C(C)=C1C2(C)C (centres undefined),Potency,OV90,inactive
same,Potency,Tov112D,inactive
CCC(C)C(=O)OC1CC(O)C23C4OCC5(C(O)CC2C1(C)C(O)O4)C3C(=O)CC1(C)C(c2ccoc2)CC2OC215 (centres undefined),Potency,OV90,1.78 µM (active)
same,Potency,Tov112D,11.2 µM (active)
CN(C)C/C=C/C(=O)Nc1cccc(C(=O)Nc2ccc(Nc3nccc(-c4cccnc4)n3)cc2)c1,Potency,OV90,10 µM (active)
same,Potency,Tov112D,10 µM (active)
CC(O)/C=C/C1(O)C2(C)COC1(C)CC(O)C2 (centres undefined),Potency,PA-1,inactive
CC(C)(C)Nc1nc(Nc2ccc(C(N)=O)cc2)cc(N)c1C#N,Potency,OV90,inactive
same,Potency,Tov112D,inactive
Cc1ccc(C(=O)Nc2noc3ccccc23)cc1,Potency,OV90,11.2 µM (active)
same,Potency,Tov-21-G,28.2 µM (active)
same,Potency,Tov112D,28.2 µM (active)
CO[C@@H](C)Cn1c(=O)n(C)c2cnc3ccc(-c4cncc(C(C)(C)O)c4)cc3c21,Potency,PA-1,0.891 µM (active)
CC(C)[C@@](C)(O)[C@@H]1CN(c2nc(-c3[nH]nc4ncccc34)c(F)cc2Cl)CCN1,Potency,OV90,inactive
same,Potency,Tov112D,inactive
Cc1[nH]nc(C(F)(F)F)c1Cc1sc2c(c1C(=O)N1C[C@](C)(O)CO1)c(=O)n(C)c(=O)n2C(C)C,Potency,OV90,inactive
same,Potency,Tov-21-G,inactive
same,Potency,Tov112D,inactive
CCN1CCN(Cc2ccc(Nc3ncc(F)c(-c4cc(F)c5nc(C)n(C(C)C)c5c4)n3)nc2)CC1,Potency,OV90,inactive
same,Potency,Tov112D,inactive
same,Potency,[1]; HiBiT,8.83 µM (active)
same,Potency,[1]; Viability,22.2 µM (active)
C/C=C/c1ccc(O[C@@H]2O[C@H](CO)[C@@H](O)[C@H](O)[C@H]2O)c(OC)c1,Potency,OV90,inactive
same,Potency,Tov112D,inactive
O=C(Nc1nc2ccccc2n1CCc1ccccc1)c1ccccc1,Potency,PA-1,31.6 µM (active)
COc1cc(-c2ncn(/C=C\C(=O)OC(C)C)n2)cc(C(F)(F)F)c1,Potency,PA-1,0.562 µM (active)
N#Cc1ccc(C(=O)N2CCC3(CC2)N=C(N)c2c(F)ccc(F)c2N3)cn1,Potency,OV90,inactive
same,Potency,Tov-21-G,inactive
same,Potency,Tov112D,inactive
C[C@@H]1COCCN1c1cc(C2(S(C)(=O)=O)CC2)nc(-c2cccc3[nH]ccc23)n1,Potency,PA-1,11.2 µM (active)
same,Potency,SKOV3,3.16 µM (active)
same,Potency,Tov-21-G,1.78 µM (active)
O=C(O)C1CN(Cc2ccc(-c3nc4cc(Cc5ccccc5F)ccc4s3)c(F)c2)C1,"activity change, negative = cytotoxicity",OV90,12.7% [at 11.6 µM]
same,"activity change, negative = cytotoxicity",Tov-21-G,0.219% [at 11.6 µM]
same,"activity change, negative = cytotoxicity",Tov112D,10.6% [at 11.6 µM]
Cc1c[nH]c2nccc(Oc3c(F)cc(Nc4cc(Cl)nc(N)n4)cc3F)c12,Potency,OV90,inactive
same,Potency,Tov112D,7.94 µM (active)
C=C1C(=O)OC2/C=C(\CO)CC/C=C(\C=O)CC(OC(=O)CC(C)C)C12 (centres undefined),Potency,OV90,inactive
same,Potency,Tov112D,inactive
O=C(c1cccc(Cl)c1F)N1CCN(Cc2cccc(Nc3nccs3)n2)CC1,Potency,OV90,inactive
same,Potency,Tov112D,0.891 µM (active)
C#CC[C@H](c1nc2cc(Cl)ccc2c(=O)n1Nc1ccccc1)N(CCCN)C(=O)c1cccc(Cl)c1F,Potency,OV90,inactive
same,Potency,Tov112D,0.355 µM (active)
CCS(=O)(=O)N1CCN(c2ccc(Nc3ncc(C(N)=O)c(NC4CC4)n3)cc2)CC1,Potency,OV90,12.6 µM (active)
same,Potency,Tov112D,inactive
same,Potency,[1]; HiBiT,1.98 µM (active)
same,"activity change, negative = inhibition","[1]; Viability, at 45.9 µM (top of the series)",5.56%
C=C1CCC2C(C)(C)C(O)CCC2(C)C1CCC(C)CCOC(C)=O (centres undefined),Potency,OV90,inactive
same,Potency,Tov-21-G,inactive
same,Potency,Tov112D,inactive
Cc1cccc(/C=N/Nc2cc(N3CCOCC3)n3nc(-c4ccncc4)cc3n2)c1,Potency,OV90,2 µM (active)
same,Potency,Tov112D,3.98 µM (active)
CN(CCc1ccc(Nc2ncc(-c3cccnc3)s2)cc1)Cc1ccccc1,Potency,OV90,inactive
same,Potency,Tov-21-G,inactive
same,Potency,Tov112D,inactive
Cc1cc(N(C)C)ccc1-c1nc2ccc(-c3nc4ccc(N5CCN(C)CC5)cc4[nH]3)cc2[nH]1,Potency,OV90,inactive
same,Potency,Tov-21-G,inactive
same,Potency,Tov112D,inactive
O=C(CC1C(=O)Nc2ccccc21)OC[C@H]1O[C@@H](OCCc2ccc(O)cc2)[C@H](O)[C@@H](O)[C@@H]1O (some centres undefined),Potency,OV90,inactive
same,Potency,Tov-21-G,inactive
same,Potency,Tov112D,inactive
C=C1C(=O)O[C@@H]2/C=C(\C)C(=O)/C=C/[C@](C)(O)C[C@@H](OC(=O)C(C)C)[C@@H]12,Potency,PA-1,4.47 µM (active)
same,Potency,SKOV3,5.62 µM (active)
same,Potency,Tov-21-G,3.98 µM (active)
same,Potency,Tov112D,15.8 µM (active)
CC(C)CNCc1ccc(-c2ccccc2S(=O)(=O)N2CCCC2)cc1,Potency,PA-1,inactive
same,Potency,SKOV3,inactive
same,Potency,Tov-21-G,inactive
same,Potency,Tov112D,inactive
CCN(CC)Cc1ccc(C(=O)N(CCc2ccccc2OC)[C@@H]2CCNC2)cc1,Potency,PA-1,inactive
same,Potency,SKOV3,inactive
same,Potency,Tov-21-G,inactive
same,Potency,Tov112D,inactive
COc1cc(OC)cc(C(=O)Nc2ccc(Cl)c(-c3nc4ccc(N(C)C)cc4[nH]3)c2)c1,Potency,PA-1,inactive
same,Potency,SKOV3,inactive
same,Potency,Tov-21-G,inactive
same,Potency,Tov112D,inactive
